These results are taken from PubChem BioAssay (NCI).

About 83,000 compounds went through this panel and 20% of them were active in at least one assay; those are over-represented in the sample as a whole.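 96-well plates, one dose, 48 hours. Percent growth reported; active if below 10.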 Active and inactive are the calls of the source.

Experiment in all cases: NCI-60 one-dose screen, 48 h (100 = growth as untreated, 0 = no growth, -100 = all killed)
What all share (conditions): 10 µM unless noted

Assay [1] concerns HOP-62 NSCLC.
For assay [2], the system named is NCI-H460 lung.
The subject of assay [3] is 786-0 renal.
In assay [4] the test system is DU-145 prostate.
Assay [5] deals with MALME-3M melanoma.
Assay [6] concerns RXF 393 renal.
Assay [7] concerns SF-295 CNS.
The test system of assay [8] is UACC-257 melanoma.
The test system of assay [9] is M14 melanoma.
Assay [10] deals with SNB-19 CNS.
The test system of assay [11] is SK-MEL-2 melanoma.
For assay [12], the system named is UO-31 renal.
In assay [13] the test system is A498 renal.
Assay [14] has as its system HL-60(TB) leukemia.
Assay [15] has as its system RPMI-8226 leukemia.
In assay [16] the test system is OVCAR-5 ovarian.
Assay [17] has as its system OVCAR-4 ovarian.
Assay [18] has as its system T-47D breast.
The test system of assay [19] is HCC-2998 colon.
For assay [20], the system named is A549/ATCC NSCLC.

With `O=C(CCCN1CCC2(CC1)C(=O)NCN2c1ccc(F)cc1)c1ccc(F)cc1`, the growth in [1] was 95.9% (inactive); in assay [2] it was 96.8% (inactive); in assay [3] it was 101% (inactive); in assay [4], 122% (inactive); in assay [5], 94.7% (inactive); in assay [6] it was 102% (inactive). For the same compound, the growth in [7] was 180% (inactive); in [8] it was 104% (inactive); in assay [9], 97.3% (inactive); in [10], 95.6% (inactive); in assay [11], 84.9% (inactive); in assay [12], 83.6% (inactive). The growth in assay [13] is 106% (inactive); in [14] it was 100% (inactive); in [15], 101% (inactive); in assay [16], 91.3% (inactive); in assay [17], 108% (inactive); in assay [18], 102% (inactive). The growth in assay [19] is 100% (inactive).
Regarding `C[C@]12CC[C@H](OC3OC(O)C(O)C(O)C3O)C=C1CCC1C2CC[C@]2(C)[C@@H](c3ccc(=O)oc3)CC[C@]12O` (some centres undefined), the growth is -97.8% (active) in assay [1]; -80.1% (active) in assay [2]; 102% (inactive) in assay [20]; -84.4% (active) in assay [3]; -100% (active) in assay [4]; -47.6% (active) in [5]. For the same compound, the growth in assay [6] is -24.3% (active); in [7] it was -77.7% (active); in assay [8], 112% (inactive); in [9], -81% (active); in assay [10], -98.8% (active); in assay [11], -61.3% (active). The growth in assay [12] was -92.3% (active); in assay [13], -23.3% (active); in [14] it was -57.3% (active); in assay [15], -20.5% (active); in assay [17] it was -41.9% (active); in assay [18], -71.4% (active). The growth in assay [19] was -90.4% (active).
Turning to `O=S(=O)(Cl)c1ccccc1` (tested in a mixture with another compound), the growth in assay [1] was 92.9% (inactive); in [2], 103% (inactive); in assay [20] it was 102% (inactive); in assay [3] it was 102% (inactive); in assay [4] it was 109% (inactive); in assay [5], 92.2% (inactive). In addition, the growth in assay [6] is 99.1% (inactive); in assay [8], 97.1% (inactive); in assay [9] it was 102% (inactive); in assay [10] it was 100% (inactive); in assay [12], 85% (inactive); in [13] it was 85% (inactive). In addition, the growth was 96.6% (inactive) in [15]; 93.7% (inactive) in assay [16]; 106% (inactive) in assay [17]; 97.7% (inactive) in assay [18]; 100% (inactive) in assay [19].
For `O=C(CCc1ccco1)NC1CCN(CC2(c3ccc(Cl)cc3)CCC2)CC1`, the growth in assay [1] is 39.3% (inactive); in [2] it was 3.79% (active); in assay [20], 8.74% (active); in [3] it was 20.4% (inactive); in assay [4], 24% (inactive); in assay [5], -17.9% (active). Also, the growth is 28.4% (inactive) in assay [6]; -46.5% (active) in assay [7]; -4.36% (active) in assay [8]; 10.3% (inactive) in assay [9]; 15% (inactive) in assay [10]; -24.3% (active) in assay [11]. Further, the growth in assay [12] was 10.7% (inactive); in [13], -15% (active); in assay [14] it was -42.7% (active); in assay [15], -5.13% (active); in assay [16] it was 53.2% (inactive); in [18], 15.4% (inactive). The growth in [19] is 11.4% (inactive).
